The results in this text go back to PubChem BioAssay AID504332 (National Center for Advancing Translational Sciences (NCATS), 2011).

The campaign covered roughly 350,000 compounds. About 31,000 (8.9%) were called active. A call without a number means that no potency is given here. About 15% were inconclusive and are not listed. The full list was thinned out, with actives kept by preference. Values without a mark were called inactive. Calls come from the whole dose curve; as a rule, active = well fitted inhibition curve with a large enough effect; inconclusive = small, poorly fitted or top-dose-only effect; inactive = no such curve, though single readings can be large or run the other way.
Potency is the fitted concentration of half-maximal effect.

The test deals with Histone-lysine N-methyltransferase EHMT2 (Homo sapiens) (UniProt Q96KQ7). Put plainly: qHTS Assay for Inhibitors of Histone Lysine Methyltransferase G9a. Note: nearly all actives have a fitted effect of over 75% in size. The following applies: G9a H3K9 monomethylation, AlphaScreen, 2 h; series mostly up to 59 µM. The gist of the method: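 Chemiluminescent proximity detection of H3K9 monomethylation, read after 10 min bead incubation in the dark. Reaction: 20 nM G9a, 500 nM biotin-H3K9 peptide, 20 uM SAM cofactor, 2 h, room temperature, following 15 min enzyme-compound preincubation.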
Sequence of Histone-lysine N-methyltransferase EHMT2 (Homo sapiens) (Q96KQ7 913-1193 limits assumed): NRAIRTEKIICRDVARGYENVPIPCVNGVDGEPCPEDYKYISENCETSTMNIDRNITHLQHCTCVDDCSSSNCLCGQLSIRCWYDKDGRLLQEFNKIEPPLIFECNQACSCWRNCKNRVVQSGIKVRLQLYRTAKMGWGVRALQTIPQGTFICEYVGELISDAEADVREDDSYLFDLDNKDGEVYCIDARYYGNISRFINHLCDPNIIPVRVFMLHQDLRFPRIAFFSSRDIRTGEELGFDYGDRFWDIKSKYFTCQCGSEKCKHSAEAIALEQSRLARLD
A general note: In qHTS, concentration-response curves come from the screen itself.
In the case of `CC1(c2ccc3ccccc3c2)NC(=O)NC1=O` (centres undefined), the Potency result is “inactive”.

For `CC1CCCC(NC(=O)c2cc(-c3ccncc3)nc3ccccc23)C1C` (centres undefined), the Potency entry is “inactive”.

Turning to `O=C(OCC(=O)c1c[nH]c2ccccc12)c1cccc(O)c1`, the Potency result is “inactive”.

Regarding `O=C(O)C1OC(C(=O)O)C2C1C(F)(F)C2(F)F` (centres undefined), the Potency is 39.8 µM (active).

As for `CC(=O)c1c(C)[nH]c(C(=O)OCC(=O)Nc2c(C)n(C)n(-c3ccccc3)c2=O)c1C`, the Potency result was “inactive”.

For the compound `O=C(Nc1ccc2c(c1)OCO2)c1cc(-c2cccc(Cl)c2)on1`, the Potency result was “inactive”.

Turning to `COc1ccc(C(=O)Nc2nncs2)c(OC)c1`, the Potency was 39.8 µM (active).

As to `Cc1cc(C)c2oc(C(=O)Nc3ccc(S(=O)(=O)N(C)c4ccccc4)cc3)cc(=O)c2c1`, the Potency entry was “inactive”.

Turning to `NC(=S)c1ccc(C(N)=S)o1`, the Potency was 44.7 µM (active).

As to `CCc1ccc(S(=O)(=O)Nc2ccc(C)c(NS(C)(=O)=O)c2)cc1`, the Potency entry was “inactive”.

In the case of `Cc1cccc(NC(=O)Cn2c(=O)n(CCC(C)C)c(=O)c3cccnc32)c1`, the Potency entry is “inactive”.

Consider `Cc1ccccc1NC(=O)CSc1nc2ccc(Nc3nc(N4CCOCC4)nc(N4CCOCC4)n3)cc2s1`, for which the Potency result was “inactive”.

On to `Cc1nc2ccccc2c(=O)n1Cc1ccc([N+](=O)[O-])cc1`, for which the Potency entry is “inactive”.

With `COc1ccc(-n2c(SCC(=O)Nc3ccc(Cl)c(C)c3)nc3n[nH]c(C)c3c2=N)cc1`, the Potency result is “inactive”.

Consider `CCC1(C)CC(=O)c2c(ccc3oc(C(=O)Nc4ccc(C(C)=O)cc4)c(C)c23)O1` (centres undefined), for which the Potency result was “inactive”.

As to `O=C(Nc1ccc(C(F)(F)F)cc1)c1cccc(-n2cnnn2)c1`, the Potency entry was “inactive”.

As to `CCOc1cc(-c2nnc(SCC(=O)NC3CCCC3)nc2-c2ccc(OC)c(OCC)c2)ccc1OC`, the Potency was 11.2 µM (active).

For `CCc1ccc(OCC2c3cc(OC)c(OC)cc3CCN2C(C)=O)cc1` (centres undefined), the Potency result is “inactive”.

As for `COc1ccc(-c2cn3c(n2)sc2cc(C(=O)Nc4ccc(F)cc4)ccc23)cc1`, the Potency entry is “inactive”.

As for `COCCCNC(=O)/C(C#N)=C/c1c(N2CCCCCC2)nc2ccccn2c1=O`, the activity, negative = inhibition was 7.66% [at 2.33 µM].

As to `O=C(CSc1nnc(-c2cccs2)n1-c1ccccc1)N1CCN(C(=O)c2ccco2)CC1`, the Potency is 7.08 µM (active).

As to `O=C(CCNC(=O)c1ccc(Cl)cc1)NC1CCCc2ccccc21` (centres undefined), the activity, negative = inhibition is 15.5% [at 2.33 µM].

Consider `Cc1cc2nc(NC(=O)c3ccc(S(=O)(=O)N4CCOCC4)cc3)sc2cc1C`, for which the Potency result is “inactive”.

As to `CC(=O)NN1C(=O)c2ccccc2NC1c1ccccc1` (centres undefined), the Potency result was “inactive”.

For `CN(CC1CCCN(CCc2cccc(C(F)(F)F)c2)C1)C(=O)c1ccc2nc[nH]c2c1` (centres undefined), the Potency result is “inactive”.

As for `CCc1ccc(S(=O)(=O)n2ccnc2)cc1`, the Potency result was “inactive”.

As to `Cc1ccc(C)c(-n2ccnc2SCC(N)=O)c1`, the activity, negative = inhibition was 23.6% [at 12.7 µM].

As for `COc1ccc2nc(Nc3nc(-c4cc5ccccc5oc4=O)cs3)sc2c1`, the Potency result is “inactive”.

In the case of `Cc1ccc(NC(=S)N(CCN(C)C)Cc2cccs2)cc1C`, the activity, negative = inhibition was -39.7% [at 102 µM].

As for `CC(=O)Nc1ccc(OCC(=O)NCc2ccc(C)cc2)cc1`, the activity, negative = inhibition was -2.76% [at 102 µM].

Consider `CCN(CC)c1ccc2cc(C(N)=O)/c(=N\NC(=O)c3ccncc3)oc2c1`, for which the Potency entry was “inactive”.

Turning to `CCOC(=O)c1sc(NC(=O)CSc2nc3c(c(=O)n2-c2ccccc2)SCC3)c(C(=O)OCC)c1C`, the Potency entry was “inactive”.

`Cc1oc2cc(Br)c(O)c(Br)c2c1C(=O)c1ccccc1`: the Potency is 44.7 µM (active).

With `OC(COc1ccc(Br)cc1)CN1CCCC1` (centres undefined), the Potency result is “inactive”.

As for `O=C(NCc1ccc2c(c1)CCN2C(=O)c1ccccc1)Nc1cc(F)ccc1F`, the Potency entry is “inactive”.

As for `O=[N+]([O-])c1ccc(N/N=C/c2ccccc2)cc1`, the Potency result is “inactive”.

In the case of `Cc1ccc(Cc2nc3ccccc3nc2SCC(=O)Nc2cccc(C(F)(F)F)c2)cc1`, the Potency result was “inactive”.

As for `COc1ccc(NC(=O)CCCc2nnc3n(CCC(C)C)c(=O)c4sccc4n23)c(OC)c1`, the Potency entry was “inactive”.

In the case of `CCCCCn1c(SCCC(C)C)nc2c1c(=O)[nH]c(=O)n2C`, the Potency was 10 µM (active).

On to `COc1ccc(S(=O)(=O)N2CCN(CC(=O)N3c4ccccc4CC3C)CC2)cc1OC` (centres undefined), for which the Potency was 56.2 µM (active).

For the compound `CCOc1ccc(-n2nc3ccc(NC(=O)c4ccc(OC)c(Cl)c4)cc3n2)cc1`, the Potency entry was “inactive”.

For the compound `CCOC(=O)C1CCN(Cc2nnc(-c3cccc(Br)c3)o2)CC1`, the Potency result was “inactive”.

Consider `CCc1ccc(Oc2coc3cc(O)ccc3c2=O)cc1`, for which the activity, negative = inhibition is 13.5% [at 102 µM].

On to `CC(=O)N1CCSc2ccc(S(=O)(=O)N3CCC(C)CC3)cc21`, for which the Potency result is “inactive”.

Take `CN(C)CCCn1c(-c2ccc(Cl)cc2)csc1=Nc1ccccc1`: the Potency was 12.6 µM (active).

As for `CCn1c(CSCc2c(Cl)cccc2Cl)n[nH]c1=S`, the Potency was 2.82 µM (active).

`Cc1cc(C)cc(NC(=O)CN2C(=O)c3ccccc3C2=O)c1`: the Potency entry is “inactive”.

Turning to `O=C(NCc1ccccc1)C(=O)NCC(c1ccco1)S(=O)(=O)c1ccc(Cl)cc1` (centres undefined), the Potency entry was “inactive”.

Consider `Cc1ccc(S(=O)(=O)NCC(=O)N(CC(=O)NCC2CCCO2)c2cccc(F)c2)cc1` (centres undefined), for which the Potency entry is “inactive”.

`Cc1ccc(Cl)cc1NC(=S)N(CCN(C)C)Cc1cccs1`: the Potency is 39.8 µM (active).

On to `CCN(CC(=O)Nc1ccc(OC)cc1)C(=O)CSCc1ccc(C)cc1`, for which the activity, negative = inhibition is -8.18% [at 12.7 µM].

With `O=C(O)CS/C(=C\c1ccc(F)cc1)c1nc2ccccc2s1`, the activity, negative = inhibition was -4.8% [at 102 µM].

In the case of `CCOC(=O)c1oc2c(CN3CCN(CCO)CC3)c(O)c(CC)cc2c(=O)c1-c1nc2ccccc2s1`, the Potency was 17.8 µM (active).

Turning to `COc1ccccc1N1CC(C(=O)Nc2nnc(SCC(=O)NC(C)C)s2)CC1=O` (centres undefined), the activity, negative = inhibition was 14.1% [at 12.7 µM].

For the compound `COc1ccc(C2NC(=S)NC3=C2CCc2ccccc23)cc1OC` (centres undefined), the Potency was 0.631 µM (active).

On to `CC(C)c1ccc(S(=O)(=O)N2CCN(C(=O)CN3C(=O)NC(C)(c4ccccc4)C3=O)CC2)cc1` (centres undefined), for which the Potency result was “inactive”.

Take `O=C(Nc1cccc([N+](=O)[O-])c1)N1CCc2ccccc2C1`: the activity, negative = inhibition is 2.67% [at 102 µM].

With `CCc1nnc2c3ccccc3nc(N3CCN(c4ccc(C)cc4C)CC3)n12`, the Potency result was “inactive”.

For the compound `COc1cccc(CNC(=O)Cc2csc3nc(-c4ccccc4)cn23)c1`, the Potency result was “inactive”.

On to `O=C(Cc1ccccc1)Nc1sc2c(c1C(=O)Nc1ccc(Br)cc1)CCC2`, for which the Potency result is “inactive”.

Turning to `Cc1sc2ncn(CC(=O)N3CCN(c4ccc(F)cc4)CC3)c(=O)c2c1S(=O)(=O)N1CCN(c2ncccn2)CC1`, the Potency result was “inactive”.

With `Cc1ccc(NC(=O)N2CCC(c3nc4c(nnn4Cc4c(F)cccc4Cl)c(=O)[nH]3)CC2)cc1`, the Potency result was “inactive”.

Turning to `Cc1ccccc1C1=NC(C(F)(F)F)(C(F)(F)F)c2c(n(-c3ccc(F)cc3)c(=O)[nH]c2=O)N1`, the Potency result was “inactive”.

Turning to `CCOC(=O)c1c(NC(=S)Nc2ccccc2C)sc2c1CCC2`, the Potency entry was “inactive”.
